ST2 inh: inhibitors of human ST2 (IL1RL1) binding to IL-33 | AlphaLISA ST2-Fc/biotin-IL-33 interaction, 1 h | AID 1259354 | hit rate 2.3% among 78,000 | inhibition, % for hits at 17 µM; in the data active means inhibition above about 30%
Target sequence (Q01638 whole entry, looked up): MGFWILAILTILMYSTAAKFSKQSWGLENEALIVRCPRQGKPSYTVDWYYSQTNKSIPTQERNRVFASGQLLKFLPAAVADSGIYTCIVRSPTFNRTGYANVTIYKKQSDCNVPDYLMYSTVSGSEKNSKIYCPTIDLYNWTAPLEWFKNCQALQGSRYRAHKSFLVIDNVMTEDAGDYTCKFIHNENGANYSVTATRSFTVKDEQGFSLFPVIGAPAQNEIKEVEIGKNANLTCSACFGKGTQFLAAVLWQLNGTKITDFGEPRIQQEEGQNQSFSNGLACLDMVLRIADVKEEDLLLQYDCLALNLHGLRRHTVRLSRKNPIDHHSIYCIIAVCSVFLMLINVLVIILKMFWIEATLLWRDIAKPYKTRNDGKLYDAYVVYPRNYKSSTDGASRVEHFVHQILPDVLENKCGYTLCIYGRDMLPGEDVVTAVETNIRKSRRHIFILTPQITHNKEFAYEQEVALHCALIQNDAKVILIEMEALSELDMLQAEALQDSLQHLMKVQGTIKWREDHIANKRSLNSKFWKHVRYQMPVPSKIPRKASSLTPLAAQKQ
Starred values were filed as active, the others as inactive; i = inactive; ! = a repeat was not active. This excerpt belongs to a sample that is enriched for hits.

SMILES	ST2 inh
O=c1[nH]c(Nc2nc3ccccc3[nH]2)nc2ccccc12	i
CCCCOC(=O)Nc1ccc(N(C)C)cc1	42%*
O=C1C2CCCCC2C(=O)N1c1ccc(F)cc1 (configuration not stated)	i
CN1CCN(C(=O)c2cc(-c3ccc4c(c3)OCO4)on2)CC1	i
Clc1nc(N2CCCCC2)nc(N2CCOCC2)n1	i
O=C1Nc2ccc(C(=O)O)c3c(C(=O)O)ccc1c23	i
Cn1cc(CN(Cc2ccc(CO)o2)C2CC2)cn1	i
COc1ccc(/C=C(/NC(=O)c2ccco2)C(=O)Nc2ccc(C)cc2)cc1	i
CCCCN1C(=O)/C(=c2\sc3nc(-c4ccc(OC)cc4)nn3c2=O)c2ccccc21	i
Cc1ccc(C2CC(C(F)(F)F)n3ncc(C(=O)N4CCCCC4)c3N2)cc1 (configuration not stated)	i
OCc1ccc(CN2CCCC(N3CCN(Cc4ccc5c(c4)OCO5)CC3)C2)o1 (configuration not stated)	i
Cc1cc(C)nc(NC(=O)CCCC(=O)O)c1	i
COc1ccc(NS(=O)(=O)c2cccc(C(=O)Nc3ccccc3C(=O)O)c2)cc1	i
COc1cc([N+](=O)[O-])cc(CN2CCN(c3ccccc3F)CC2)c1O	i
Cc1cc(N2CCOCC2)nc2ccc(NC(=O)CCC(=O)NC3CCCC(C)C3C)cc12 (configuration not stated)	i
CN(C)CC1(O)CCCN(C(=O)COCc2nc3ccc(F)cc3[nH]2)CC1 (configuration not stated)	i
NC(=O)c1c(Cl)nc(Cl)c(Cl)c1Cl	i
COc1ccc(NC(=O)CCC2=NS(=O)(=O)c3ccccc3N2)cc1Cl	i
OCCN1CCN(c2nc(NCc3ccco3)c3ccccc3n2)CC1	i
CCOc1ccc(N=CNc2ccc(OCC)cc2)cc1	i
Cn1c(=O)cc(SCC(=O)N2CCCCCC2)c2ccccc21	i
CCCc1cc(NCCOC)n2c(nc3ccccc32)c1C#N	i
Cc1ccc(C(=O)Nc2cccc(-c3nc4ncccc4o3)c2C)cc1C	i
O=C(O)c1cc([N+](=O)[O-])c(C(=O)O)cc1Oc1ccc(Cl)cc1	i
Cc1cc(C)c(S(=O)(=O)N2CCN(c3cc(-c4ccccc4C)ncn3)CC2)cc1C	i
SMILES	ST2 inh
CCOC(=O)c1ccc(Nc2ncnc3c2cnn3-c2ccc(Cl)cc2)cc1	i
Cc1ccc(Nc2cc(C)nc(N3CCN(S(=O)(=O)c4c(C)cc(C)cc4C)CC3)n2)cc1	i
CN1C[C@@H](NS(=O)(=O)Cc2ccccc2)C[C@H]1c1nc(-c2ccc(OC(F)(F)F)cc2)no1	i
CCCCN(C)c1nc(-c2ccc([N+](=O)[O-])cc2)nc2ccccc12	39%*
O=C(c1cccs1)N1CCN=C1SCc1ccc(Br)cc1	i
CCn1c(N=Cc2ccccc2Cl)nc2ccccc21	i
Oc1c(C=Nc2cccc(F)c2)[nH]c2ccc(Br)c(Cl)c12	32%*
COc1ccc(C(=O)Nc2ccccc2F)cc1	i
CC(c1cccc(-c2nccc(C(F)(F)F)n2)c1)N1CCCC1 (configuration not stated)	i
CCOC(=O)C1=C(C)Nc2nc(SCc3ccc(Cl)cc3)nn2C1c1cccs1 (configuration not stated)	i
COc1ccc([C@H]2OC[C@H]3[C@@H]2CO[C@@H]3c2ccc(OC)c(OC)c2)cc1OC	i
O=C(NCc1ccc2c(c1)OCO2)c1cc(=O)[nH]c2ccc(S(=O)(=O)N3CCOCC3)cc12	i
CN(C)c1ccc(C(=O)Nc2nc3ccc(Cl)cc3s2)cc1	i
c1cnc(-c2cc(NC3CCNCC3)nc3[nH]ccc23)nc1	41%*
COc1ccccc1OCCOc1cccc(Cl)c1	i
COc1ccc(NC(=O)N2CC[C@H]3CC(=O)N(CCN4CCNC4=O)CC[C@H]3C2)cc1	53%*
COc1cc(/C=C2/C(=O)N(c3ccccc3)N=C2C)ccc1OCCOCCOc1ccccc1	45%*
CN=C1S/C(=C\c2cn(CC(=O)O)c3ccccc23)C(=O)N1C	i
CC(=O)N1CCCc2cc(S(=O)(=O)N(Cc3ccco3)C3CCN(C)CC3)ccc21	i
COc1ccc(-n2c(=O)[nH]c3cc(C(=O)O)ccc3c2=O)cc1OC	i
COc1ccc(C(=O)NC[C@H]2O[C@@H](CO)[C@@H](O)[C@H]2N2CCN(c3ccccn3)CC2)cc1	i
CCN(CC)C(=O)c1cc(-c2ccc(F)cc2)on1	i
COc1ccc(C(=O)Nc2ccc(S(=O)(=O)Nc3nc(C)cc(C)n3)cc2)c(OC)c1	i
CCCCn1cnc2c(cnn2-c2ccc(Cl)cc2)c1=O	30%*
Cc1ncc2c(c1CNC(=O)/C=C/c1cccs1)CCN(C(=O)c1ccc(-n3cccn3)cc1)C2	i
SMILES	ST2 inh
C=CCOC(=O)NCc1cnn2ccccc12	40%*
CN1CC(=O)N2C[C@@H](NC(=O)c3ccc4ncsc4c3)C[C@H]2C1=O	i
O=C(NC1CCCCC1)C(c1ccccc1)c1ccccc1	i
COc1ccc(-c2nnsc2-c2nc3ccccc3[nH]2)cc1	i
CCCOc1ccc2oc(=O)c3c(c2c1)CCCN3C(=O)CN1CCN(C(=O)c2ccco2)CC1	i
O=C(Nc1ccc(Br)cc1F)C(NS(=O)(=O)c1cccs1)c1ccccc1 (configuration not stated)	i
CC1=CC(=O)C(C(C)C)=C/C1=N\Oc1c([N+](=O)[O-])cc(Cl)cc1[N+](=O)[O-]	62%*
COc1ccccc1C1C(C#N)=C(C(=C=[N-])C#N)NC(O)(C2CC2)C1[n+]1ccc(C)cc1 (configuration not stated)	i
CCOc1ccc(C2CC(c3ccc(Cl)cc3)n3nc(N)nc3N2)cc1 (configuration not stated)	i
CCCOc1ccc(C(=O)Nc2ccccc2[N+](=O)[O-])cc1	39%*
C=CCN1C(=O)c2ccccc2Sc2ccc(C(=O)NCc3ccco3)cc21	i
COc1ccc(C(=O)N[C@@H]2CN(C(=O)NC3CCCCC3)CCC[C@H]2O)cc1	82%*
CCOc1ccc(CN2CCCC(c3nn(C)c(=O)n3CC)C2)cn1 (configuration not stated)	i
O=C(c1cc2nc(-c3ccco3)cc(C(F)(F)Cl)n2n1)N1CCOCC1	i
Cc1ccc2c(C)ccc(O)c2n1	31%*
CN1C(=O)N(Cc2ccccc2)C2(CCN(Cc3ccc(N(C)c4ccccc4)cc3)CC2)C1=O	i
CCCc1cnc(C)nc1N1CC[C@@H](N)[C@@H](OC)C1	i
CNS(=O)(=O)c1cccs1	i
COc1ccc(C2Oc3c(Br)cc(Br)cc3C=C2[N+](=O)[O-])cc1OC (configuration not stated)	56%*
CCN(CC)CCCNC(=O)COc1ccc2c(c1)C(=O)CC(C)(C)O2	i
Cn1c(=O)c(Cc2ccccc2F)nc2ccccc21	i
CCCCNC(=O)c1cc2cc3cc(OC)ccc3nc2s1	i
CCCOc1ccc(/C=C2\N=C(c3cccc([N+](=O)[O-])c3)OC2=O)cc1OC	i
COCCN1C(=O)CC(CC(=O)N2CCCC(c3cccc(C)c3)C2)(c2ccccc2OC)C1=O (configuration not stated)	i
Cc1ccc(/C=C(\C#N)c2nc(-c3ccc([N+](=O)[O-])cc3)cs2)cc1	i
CCOc1ccc(-c2cn3ccsc3n2)cc1	i
COc1cc(/C=C/CO)ccc1O[C@@H]1O[C@H](CO)[C@@H](O)[C@H](O)[C@H]1O	i
CC(C)C[C@@H](N)C(=O)N(C)CC1(CO)CCOCC1	i
O=C(O)c1ccc2c(c1)C(=O)/C(=C\c1ccco1)C2=O	71%*
